The source of these data is ChEMBL document CHEMBL3988442, “University of Dundee, Small-Polar-MMV Screening Library” (2021).

For some assays here: Measured potencies and affinities stand elsewhere.

Holding throughout (set-up): scale not given: direction of the effect not stated beside the values
Assay [1] concerns the target Protein translocase subunit SecA (Escherichia coli (strain K12)) (UniProt P10408). The assay can be described thus: Assay to Identify E. coli SecA ATPase Inhibitors. The note with it: 30 µM. The assay is classed as functional.
Assay [2] concerns the target T1, Ubiquitin-activating enzyme e1, putative (Leishmania donovani (strain BPK282A1)) (UniProt E9BSI1).
T1 sequence (whole entry): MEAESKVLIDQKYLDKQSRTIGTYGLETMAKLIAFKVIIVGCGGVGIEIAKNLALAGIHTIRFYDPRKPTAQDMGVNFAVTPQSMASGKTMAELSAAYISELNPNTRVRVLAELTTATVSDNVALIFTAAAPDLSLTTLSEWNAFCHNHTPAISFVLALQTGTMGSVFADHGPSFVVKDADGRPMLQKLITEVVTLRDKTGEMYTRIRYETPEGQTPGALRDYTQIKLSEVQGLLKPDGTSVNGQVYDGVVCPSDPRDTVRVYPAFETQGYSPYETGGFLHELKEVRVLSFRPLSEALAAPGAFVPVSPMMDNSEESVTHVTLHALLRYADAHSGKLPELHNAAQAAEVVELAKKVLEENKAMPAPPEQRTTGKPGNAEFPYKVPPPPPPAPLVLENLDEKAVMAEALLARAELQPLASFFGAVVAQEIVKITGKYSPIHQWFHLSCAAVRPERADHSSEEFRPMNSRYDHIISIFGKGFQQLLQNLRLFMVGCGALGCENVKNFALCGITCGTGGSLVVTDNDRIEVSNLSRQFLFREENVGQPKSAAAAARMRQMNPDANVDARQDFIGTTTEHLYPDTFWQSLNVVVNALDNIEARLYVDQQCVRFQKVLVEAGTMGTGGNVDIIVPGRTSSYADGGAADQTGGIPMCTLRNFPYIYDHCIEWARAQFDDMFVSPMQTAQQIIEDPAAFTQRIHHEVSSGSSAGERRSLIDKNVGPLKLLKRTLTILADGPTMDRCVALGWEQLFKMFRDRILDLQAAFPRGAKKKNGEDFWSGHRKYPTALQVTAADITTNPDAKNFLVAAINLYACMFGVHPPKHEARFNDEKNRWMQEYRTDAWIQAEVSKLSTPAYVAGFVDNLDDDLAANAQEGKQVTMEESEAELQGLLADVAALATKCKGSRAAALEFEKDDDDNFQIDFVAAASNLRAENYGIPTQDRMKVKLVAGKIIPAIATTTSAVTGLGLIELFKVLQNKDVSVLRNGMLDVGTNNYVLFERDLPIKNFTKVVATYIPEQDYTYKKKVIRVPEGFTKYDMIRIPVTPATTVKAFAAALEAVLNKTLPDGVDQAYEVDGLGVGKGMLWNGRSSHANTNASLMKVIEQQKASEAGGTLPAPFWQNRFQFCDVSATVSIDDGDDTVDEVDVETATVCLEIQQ
As to the kind of experiment: Leishmania donovani Ubiquitin Activating Enzyme (LdE1). The assay is classed as functional. The note with it: 30 µM.

Assay [3] deals with Sialic acid-binding Ig-like lectin 9 (Homo sapiens) (UniProt Q9Y336). As to the kind of experiment: Hs-Siglec9 ALPHAscreen SOP 20170721. The note with it: 10 µM.
Sialic acid-binding Ig-like lectin 9 (Homo sapiens), sequence (Q9Y336 whole entry): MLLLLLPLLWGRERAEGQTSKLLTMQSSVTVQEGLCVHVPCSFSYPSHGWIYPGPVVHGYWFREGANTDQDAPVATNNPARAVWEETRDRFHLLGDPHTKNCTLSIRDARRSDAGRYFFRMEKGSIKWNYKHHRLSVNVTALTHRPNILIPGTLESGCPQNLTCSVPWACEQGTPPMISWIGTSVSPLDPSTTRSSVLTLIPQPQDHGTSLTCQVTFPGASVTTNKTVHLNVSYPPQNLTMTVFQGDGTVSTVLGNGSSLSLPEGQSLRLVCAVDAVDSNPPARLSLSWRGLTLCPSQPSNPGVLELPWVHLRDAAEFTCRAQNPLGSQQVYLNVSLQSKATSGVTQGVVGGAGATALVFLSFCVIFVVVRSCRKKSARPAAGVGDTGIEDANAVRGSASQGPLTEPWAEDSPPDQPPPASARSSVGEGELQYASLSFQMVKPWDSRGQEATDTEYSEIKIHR
For a further assay, the system named is Trypanosoma cruzi. As to the kind of experiment: Trypanosoma cruzi phosphomannomutase and mannose-1-phosphate guanylyltransferase assay. The assay is classed as functional. To be noted: 10 µM.
Assay [4] addresses T2, Arginase-2, mitochondrial (Homo sapiens) (UniProt P78540).
T2 sequence (whole entry): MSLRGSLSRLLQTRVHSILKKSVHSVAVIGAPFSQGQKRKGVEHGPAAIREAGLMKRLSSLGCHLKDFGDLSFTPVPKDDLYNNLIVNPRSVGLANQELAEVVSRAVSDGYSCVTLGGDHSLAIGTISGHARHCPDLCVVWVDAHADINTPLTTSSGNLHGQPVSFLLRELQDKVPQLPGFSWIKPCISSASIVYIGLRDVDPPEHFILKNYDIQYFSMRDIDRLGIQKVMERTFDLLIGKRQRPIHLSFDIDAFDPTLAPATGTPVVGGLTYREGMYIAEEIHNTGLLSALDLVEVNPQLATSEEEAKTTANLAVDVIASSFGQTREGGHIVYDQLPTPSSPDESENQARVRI
As to the kind of experiment: in vitro enzyme assay to detect the production of urea directly proportional to the activity of Arginase II. Also: in the data most compounds retested in dose-response had high values. It counts as functional. The note with it: 33.3 µM.

The target of assay [5] is T3, Proteasome subunit beta (Trypanosoma cruzi) (UniProt O96673).
T3 sequence (whole entry): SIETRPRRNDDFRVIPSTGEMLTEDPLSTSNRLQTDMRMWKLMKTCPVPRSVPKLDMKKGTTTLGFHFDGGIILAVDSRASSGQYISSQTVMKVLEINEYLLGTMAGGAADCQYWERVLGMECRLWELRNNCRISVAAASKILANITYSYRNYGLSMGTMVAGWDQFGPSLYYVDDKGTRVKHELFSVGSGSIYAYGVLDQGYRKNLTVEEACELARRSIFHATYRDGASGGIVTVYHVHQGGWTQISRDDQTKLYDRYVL
As to the kind of experiment: Trypanosoma cruzi proteasome chymotrypsin-like activity (TcProtChymo) assay. Also: in the data most compounds retested in dose-response had high values. The assay is classed as functional. The note with it: 9.37 µM.

For another assay, the species on record is Homo sapiens. As to the kind of experiment: To identify inhibition of the IFN signalling (Jak-Stat) pathway via expression of an eGFP reporter gene under the control of an IFN-stimulated response element (ISRE) containing MxA promoter. It counts as functional. To be noted: 30 µM.
For assay [6], the target named is T4, Tyrosyl-tRNA synthetase, putative (Trypanosoma cruzi (strain CL Brener)) (UniProt Q4DSP6).
T4 sequence (whole entry): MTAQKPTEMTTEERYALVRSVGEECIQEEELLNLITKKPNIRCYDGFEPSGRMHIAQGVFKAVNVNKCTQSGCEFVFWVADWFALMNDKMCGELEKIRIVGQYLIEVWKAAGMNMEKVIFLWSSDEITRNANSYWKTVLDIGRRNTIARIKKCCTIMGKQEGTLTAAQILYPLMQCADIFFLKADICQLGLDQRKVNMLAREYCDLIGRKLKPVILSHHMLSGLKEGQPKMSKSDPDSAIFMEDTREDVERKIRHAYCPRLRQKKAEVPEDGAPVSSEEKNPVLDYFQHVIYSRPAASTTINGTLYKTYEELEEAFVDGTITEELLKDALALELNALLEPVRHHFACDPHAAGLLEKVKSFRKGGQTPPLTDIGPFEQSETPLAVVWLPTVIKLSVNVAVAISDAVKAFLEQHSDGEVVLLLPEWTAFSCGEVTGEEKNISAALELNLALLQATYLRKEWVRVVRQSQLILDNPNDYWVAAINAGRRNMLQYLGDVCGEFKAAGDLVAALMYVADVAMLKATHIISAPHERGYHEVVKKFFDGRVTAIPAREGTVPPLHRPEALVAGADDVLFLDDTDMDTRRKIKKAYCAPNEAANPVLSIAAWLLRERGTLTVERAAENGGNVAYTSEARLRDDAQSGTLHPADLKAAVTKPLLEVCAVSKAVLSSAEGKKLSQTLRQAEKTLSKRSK
As to the kind of experiment: Trypanosoma cruzi tyrosyl tRNA synthetase (TcYRS) _High Tyrosine SOP. Also: in the data most compounds retested in dose-response had high values. The assay is classed as functional. The note with it: 30 µM.

Assay [7] has as its target T4, Tyrosyl-tRNA synthetase, putative (Trypanosoma cruzi (strain CL Brener)). As to the kind of experiment: Trypanosoma cruzi tyrosyl tRNA synthetase (TcYRS) SOP. The assay is classed as functional. The note with it: 30 µM.
For assay [8], the target named is Chromo domain-containing protein 1 (Saccharomyces cerevisiae (strain ATCC 204508 / S288c) (Baker's yeast)) (UniProt P32657). The assay can be described thus: ScCHD-1 Enzyme Inhibition Assay. Also: in the data most compounds retested in dose-response had high values. The assay is classed as functional. The note with it: 30 µM.
Chromo domain-containing protein 1 (Saccharomyces cerevisiae (strain ATCC 204508 / S288c) (Baker's yeast)), sequence (P32657 whole entry, the tested form may be a part): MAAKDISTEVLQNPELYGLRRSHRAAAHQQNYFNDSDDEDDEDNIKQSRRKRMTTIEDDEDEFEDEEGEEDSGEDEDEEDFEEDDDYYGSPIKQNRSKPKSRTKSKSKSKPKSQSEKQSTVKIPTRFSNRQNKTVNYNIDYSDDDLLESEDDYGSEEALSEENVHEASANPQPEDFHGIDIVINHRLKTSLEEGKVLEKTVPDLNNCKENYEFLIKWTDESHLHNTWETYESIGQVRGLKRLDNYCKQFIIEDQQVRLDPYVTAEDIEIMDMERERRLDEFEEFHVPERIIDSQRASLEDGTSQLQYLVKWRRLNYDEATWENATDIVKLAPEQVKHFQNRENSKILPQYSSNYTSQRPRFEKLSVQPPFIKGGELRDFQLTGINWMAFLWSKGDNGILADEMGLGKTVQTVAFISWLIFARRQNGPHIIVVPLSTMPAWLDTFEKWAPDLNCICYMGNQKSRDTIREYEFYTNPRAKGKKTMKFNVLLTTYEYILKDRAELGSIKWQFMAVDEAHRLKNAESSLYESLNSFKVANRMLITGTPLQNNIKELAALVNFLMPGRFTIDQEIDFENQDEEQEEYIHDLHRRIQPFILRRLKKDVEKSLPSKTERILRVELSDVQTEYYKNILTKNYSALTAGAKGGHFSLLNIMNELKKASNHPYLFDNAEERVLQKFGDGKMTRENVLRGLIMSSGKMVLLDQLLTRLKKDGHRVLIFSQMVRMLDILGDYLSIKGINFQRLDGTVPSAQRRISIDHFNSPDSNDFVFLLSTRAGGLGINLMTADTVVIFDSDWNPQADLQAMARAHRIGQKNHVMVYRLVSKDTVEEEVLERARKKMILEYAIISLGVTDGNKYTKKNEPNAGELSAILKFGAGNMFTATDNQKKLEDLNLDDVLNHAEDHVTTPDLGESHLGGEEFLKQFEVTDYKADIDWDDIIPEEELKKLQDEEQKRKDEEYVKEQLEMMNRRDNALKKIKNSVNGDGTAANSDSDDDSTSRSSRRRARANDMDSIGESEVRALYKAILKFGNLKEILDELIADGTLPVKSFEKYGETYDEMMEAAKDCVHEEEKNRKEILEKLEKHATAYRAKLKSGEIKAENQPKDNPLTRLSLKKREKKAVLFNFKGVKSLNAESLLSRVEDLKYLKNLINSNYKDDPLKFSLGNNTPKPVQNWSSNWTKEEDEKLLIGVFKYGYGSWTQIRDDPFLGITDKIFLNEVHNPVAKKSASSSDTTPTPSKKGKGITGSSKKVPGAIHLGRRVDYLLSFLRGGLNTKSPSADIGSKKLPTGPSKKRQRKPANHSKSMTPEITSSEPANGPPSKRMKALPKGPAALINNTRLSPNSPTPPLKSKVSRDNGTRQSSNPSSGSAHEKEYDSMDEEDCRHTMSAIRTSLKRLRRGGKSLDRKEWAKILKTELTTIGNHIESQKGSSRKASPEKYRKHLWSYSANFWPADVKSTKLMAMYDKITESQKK

Protein translocase subunit SecA (Escherichia coli (strain K12)), sequence (P10408 whole entry): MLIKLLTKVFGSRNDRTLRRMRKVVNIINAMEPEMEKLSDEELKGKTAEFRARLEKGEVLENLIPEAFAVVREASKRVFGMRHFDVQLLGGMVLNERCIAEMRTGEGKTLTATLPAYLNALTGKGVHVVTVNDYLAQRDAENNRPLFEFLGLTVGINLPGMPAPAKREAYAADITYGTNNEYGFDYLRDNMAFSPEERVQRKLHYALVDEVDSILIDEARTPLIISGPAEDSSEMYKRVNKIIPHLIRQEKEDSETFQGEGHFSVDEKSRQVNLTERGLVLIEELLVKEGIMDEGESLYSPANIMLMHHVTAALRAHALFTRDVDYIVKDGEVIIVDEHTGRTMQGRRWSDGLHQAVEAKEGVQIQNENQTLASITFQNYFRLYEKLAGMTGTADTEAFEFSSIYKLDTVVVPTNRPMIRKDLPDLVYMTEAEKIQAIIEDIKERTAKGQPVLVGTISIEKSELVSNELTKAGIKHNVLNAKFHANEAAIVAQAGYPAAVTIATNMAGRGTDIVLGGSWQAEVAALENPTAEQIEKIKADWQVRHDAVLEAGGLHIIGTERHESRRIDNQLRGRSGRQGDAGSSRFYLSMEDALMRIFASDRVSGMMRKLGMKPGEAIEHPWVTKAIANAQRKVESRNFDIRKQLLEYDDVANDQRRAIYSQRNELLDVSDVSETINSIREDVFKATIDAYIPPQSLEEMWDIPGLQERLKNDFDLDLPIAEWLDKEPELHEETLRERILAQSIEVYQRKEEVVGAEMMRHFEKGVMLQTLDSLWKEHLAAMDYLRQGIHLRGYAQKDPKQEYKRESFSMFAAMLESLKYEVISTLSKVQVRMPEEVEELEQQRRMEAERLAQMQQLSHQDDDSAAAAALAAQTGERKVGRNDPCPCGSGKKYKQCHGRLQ

Consider `COc1cc(C)nc(N2CCN(C(=O)CN(C)C3CC3)CC2)n1`, for which the Percent Effect in assay [1] is -5.5%; in [2] it was 7.69%; in [3] it was -4.33%; in the assay with Trypanosoma cruzi, -3.1%; in [4] it was -1.23%; in assay [5], 2.99%. The Percent Effect in the assay filed under Homo sapiens was 28.9%; in [6], -1.44%; in [7], 8.43%; in [8], 0.147%.

`Cc1noc(C2CCN(C(=O)CCNS(C)(=O)=O)CC2)n1`: the Percent Effect in [1] is -2.97%; in [2], 10.3%; in [3], 4.81%; in the assay with Trypanosoma cruzi it was 3.47%; in assay [4], 3.69%; in assay [5] it was 5.89%. Further, the Percent Effect in the assay filed under Homo sapiens is 3.03%; in assay [6], 4.31%; in assay [7], 18.1%; in assay [8], -0.743%.

As to `CC(C)c1nc(C2CCCN2CC(=O)Nc2nncs2)no1` (stereo not given), the Percent Effect was -6.03% in assay [1]; 16% in assay [2]; 8.36% in assay [3]; 0.402% in the assay on Trypanosoma cruzi; -1.33% in [4]; 5.17% in assay [5]. In addition, the Percent Effect turned out to be 7.39% in the assay filed under Homo sapiens, 5.79% in assay [6], 15.4% in assay [7] and 23.5% in [8].

On to `CC(C)NC(=O)N1CCC2(CC(=O)N(c3cccc(C#N)c3)C2)C1` (stereo not given), for which the Percent Effect in [1] is -4.66%; in assay [2], -16.9%; in assay [3], 0.438%; in the assay on Trypanosoma cruzi, -3.6%; in assay [4] it was -3.64%; in assay [5], 9.8%. Moreover, the Percent Effect is -4.77% in the assay filed under Homo sapiens, -0.526% in assay [6], -35.9% in assay [7] and -0.524% in assay [8].

In the case of `Fc1ccc(-c2nnc(CN3CCn4c(nnc4C4CC4)C3)o2)cc1`, the Percent Effect in [1] was -4.82%; in assay [2] it was -18.7%; in assay [3], 2.87%; with Trypanosoma cruzi it was -3.81%; in assay [4], 1.77%; in assay [5] it was 3.99%. Also, the Percent Effect in the assay filed under Homo sapiens is -0.798%; in assay [6], 10%; in [7], 15.4%; in assay [8] it was -6.37%.

As to `CS(=O)(=O)NCC1CCCN(C(=O)COCc2ccccc2)C1` (stereo not given), the Percent Effect was -1.97% in [1]; 15.4% in assay [2]; -3.29% in assay [3]; 4.41% in the assay with Trypanosoma cruzi; 6.56% in assay [4]; 1.96% in assay [5]. The Percent Effect was 17.6% in the assay listed under Homo sapiens, 0.478% in [6], 20.5% in [7] and -5.38% in assay [8].

For the molecule `Cc1cc(N2CCC(NC(=O)C3CC3)CC2)nc(-c2ccncc2)n1`, the Percent Effect in [1] was -0.846%; in [2], 23.4%; in [3], 0.849%; in the assay with Trypanosoma cruzi, 2.98%; in assay [4], -1.43%; in [5] it was 13%. In addition, the Percent Effect in the assay listed under Homo sapiens was 9.23%; in assay [6] it was 12.8%; in assay [7], 35.3%; in [8], -0.543%.

As to `CN(Cc1ccco1)[C@@H]1CN(Cc2ccc(F)cc2)C[C@@H]2CCCO[C@@H]21`, the Percent Effect in [1] was -5.51%; in assay [2] it was 9.09%; in [3] it was -4.8%; with Trypanosoma cruzi, -5.16%; in assay [4], -6.48%; in assay [5], 15.4%. The Percent Effect is -5.78% in the assay listed under Homo sapiens, 3.68% in assay [6], 12.8% in assay [7] and -3.55% in [8].

Turning to `CCc1ncc2c(n1)CN(CC(=O)Nc1nnc(C)s1)CC2`, the Percent Effect in assay [1] was -2.11%; in assay [2], 5.33%; in assay [3], 0.404%; in the assay on Trypanosoma cruzi it was -4.22%; in assay [4], 5.32%; in assay [5], 8.4%. For the same molecule, the Percent Effect was -8.8% in the assay listed under Homo sapiens, 6.84% in assay [6], 10.3% in assay [7] and -13.6% in assay [8].

Take `NC(=O)C1(CCCc2cccnc2)CCCN(c2ncccn2)C1` (stereo not given): the Percent Effect in assay [1] is -2.51%; in [2] it was 4%; in assay [3], 3.57%; in the assay with Trypanosoma cruzi, -3.16%; in [4], 0.885%; in assay [5], 3.61%. The Percent Effect in the assay filed under Homo sapiens is 8.71%; in assay [6], 4.23%; in assay [7], 5%; in assay [8], -13%.

Turning to `COCC1CC2(CCN(Cc3ccc(OC)cc3)CC2)CN1C(C)C` (stereo not given), the Percent Effect was -6.15% in [1]; -9.09% in assay [2]; -0.064% in [3]; -1.66% in the assay on Trypanosoma cruzi; -4.05% in [4]; 0.0883% in assay [5]. The Percent Effect in the assay filed under Homo sapiens was -19.4%; in [6], 0.526%; in assay [7] it was 2.56%; in assay [8] it was 1.65%.
